What all share (test): PBM binding z-score (relative to random genomic background probes); higher = stronger binding; sequences stand for … in GC…GCGATTGACAGCGTAGAATGAAGG
Experiment [1] has as its system RARb homodimer (NR concentration 270 nM). A digest of the protocol:
(§1)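 Binding z-scores take random background probes as their reference. They come from custom Agilent 4×180K protein-binding microarrays incubated 1 h with ligand-free nuclear receptor dimers, with antibodies against each partner (one per run) detecting binding. Scanned fluorescence was regression-normalized.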

Experiment [2] deals with RARg:RXRa (NR concentration 270 nM, RXRa partner concentration 90 nM). A digest of the protocol:
as §1

In experiment [3] the test system is RARg homodimer (NR concentration 270 nM). The method, boiled down:
as §1

For experiment [4], the system named is RXRa DBDmut IVT, anti-RXR (DBD mutation: RXRa K156A/R161A, NR concentration 90 nM). The method, boiled down:
as §1

In experiment [5] the test system is RXRa homodimer (NR concentration 180 nM). The method, boiled down:
as §1

For experiment [6], the system named is THRa:RXRa (NR concentration 90 nM, RXRa partner concentration 90 nM). The method, boiled down: as §1
Experiment [7] concerns THRa homodimer (NR concentration 90 nM). A digest of the protocol: as §1
Experiment [8] has as its system VDR:RXRa (NR concentration 270 nM, RXRa partner concentration 90 nM). The method, boiled down:
as §1

The subject of experiment [9] is VDR homodimer (NR concentration 270 nM). A digest of the protocol:
as §1

For the sequence CGAGCTAGGTCAAAGGACAGTGAAAGGCGACGTA, the PBM binding z-score in [1] was found to be 2.82; in [2], 4.31; in experiment [3] it was 4.87; in experiment [4], 1.29; in experiment [5] it was 2.99; in experiment [6] it was 2.3. Besides, the PBM binding z-score turned out to be 0.253 in experiment [7], 0.97 in experiment [8] and 0.416 in [9].

With CCGAGTAGGTTACGAAGGGGCATTCAGTGCGAAT, the PBM binding z-score in experiment [1] worked out at 1.42; in [2], 1.22; in [3], 1.2; in experiment [4], 0.309; in [5], 0.781; in [6], 2.26. Further, the PBM binding z-score was -0.808 in experiment [7], 3.08 in [8] and 1.23 in [9].

In the case of CCGAGTAGGCTACGAGGGGGCATTCAGTGCGAAT, the PBM binding z-score in [1] turned out to be 0.928; in experiment [2], 1.09; in experiment [3] it was 0.795; in experiment [4], 0.409; in [5] it was 0.458; in experiment [6], 1.79. Moreover, the PBM binding z-score in experiment [7] was -0.405; in experiment [8], 3.16; in experiment [9] it was 2.19.

On to CCTTACGGGTCACTTACAGGTTATAGCATTTGGA, for which the PBM binding z-score was determined as 3.2 in experiment [1]; 5.65 in [2]; 4.51 in [3]; 2.19 in experiment [4]; 4.62 in [5]; 2.95 in experiment [6]. In addition, the PBM binding z-score in experiment [7] came to 0.577; in experiment [8], 3.6; in experiment [9], 1.66.

On to ATCGAAAGGTCGTGAGGTGACTATACAGAAAGGC, for which the PBM binding z-score turned out to be 3.07 in [1]; 4.7 in experiment [2]; 3.57 in [3]; 1.29 in experiment [4]; 5.22 in [5]; 3.87 in experiment [6]. The results for the PBM binding z-score in experiment [7], in experiment [8] and in [9] were 1.85, 3.64 and 0.91, respectively.

Consider CTCGAAAGGTCGGTTGAGGTGAGTAAACGGATAA, for which the PBM binding z-score in experiment [1] worked out at 2.42; in [2], 2.86; in experiment [3], 2.8; in [4], 0.85; in experiment [5], 2.46; in experiment [6] it was 4.97. Further, the PBM binding z-score in [7] stood at 1.19; in experiment [8], 2.11; in experiment [9], 0.238.

On to CTATGTAGGTGAAGGGGGTCATTCAGTTTGAAAG, for which the PBM binding z-score in [1] was 3.79; in experiment [2], 4.75; in experiment [3] it was 3.55; in experiment [4], 2.11; in [5], 5.63; in [6], 3.88. For the same sequence, the PBM binding z-score in [7] came to 1.67; in [8], 7.13; in experiment [9], 5.55.

In the case of CCTAGTTGGTCAGGTGGTCACACACCGGATATGA, the PBM binding z-score was 1.48 in experiment [1]; 1.03 in experiment [2]; 1.38 in [3]; -0.358 in experiment [4]; 0.463 in [5]; 0.254 in [6]. Further, the values for the PBM binding z-score in [7], in experiment [8] and in [9] were 0.259, 0.156 and 0.314, respectively.

As to CAAAATAGGTCAAGAGGTCAAAGTCCGCTTCCCG, the PBM binding z-score in [1] amounted to 6.03; in experiment [2] it was 8.39; in [3] it was 7.82; in [4] it was 2.72; in [5], 8.82; in experiment [6] it was 4.28. Further, the PBM binding z-score was found to be 1.76 in experiment [7], 6.53 in experiment [8] and 3.91 in experiment [9].

As to AATACAGGGTCACTAGGCCCGAGTAGGTACGAAT, the PBM binding z-score in experiment [1] worked out at 2.85; in experiment [2] it was 5.05; in experiment [3], 4.72; in experiment [4] it was 2.31; in experiment [5], 5.31; in experiment [6], 3.09. The PBM binding z-score worked out at 0.859 in experiment [7], 3.96 in [8] and 2.26 in [9].

Consider CTATGTAGGTTAAGGGGGACATTCAGTTTGAAAG, for which the PBM binding z-score was 1.99 in experiment [1]; 1.81 in [2]; 1.7 in experiment [3]; 1.47 in [4]; 1.39 in [5]; 2.23 in [6]. The figures for the PBM binding z-score in [7], in experiment [8] and in experiment [9] were 1.37, 4.95 and 2.64, respectively.

With CTGTGTAGGTTAAGGGGGTCATTCAGTTTGAAAG, the PBM binding z-score is 4.19 in [1]; 5.13 in [2]; 4.04 in [3]; 2.68 in experiment [4]; 5.91 in experiment [5]; 3.89 in experiment [6]. Moreover, the PBM binding z-score in [7] came out at 2.98; in [8], 7.46; in [9], 5.36.

Turning to CCGAGTAGGTTACGAGGGGACATTCAGTGCGAAT, the PBM binding z-score stood at 1.22 in experiment [1]; 1.25 in experiment [2]; 1.25 in [3]; 0.594 in experiment [4]; 0.907 in experiment [5]; 4.11 in experiment [6]. Also, the PBM binding z-score was determined as 0.165 in [7], 2.82 in experiment [8] and 1.46 in experiment [9].

Regarding TGACTGAGGTTAAAGATCAGGGAACGTGGCGTCG, the PBM binding z-score in [1] worked out at 0.864; in [2], 2.39; in experiment [3], 1.35; in experiment [4], 0.903; in experiment [5], 3.77; in experiment [6] it was 2.41. Moreover, the results for the PBM binding z-score in experiment [7], in experiment [8] and in [9] were 0.422, 1.69 and 0.537, respectively.

Take ATATGTAGGATAGGGTCATTCAGAAAGTAGGGAA: the PBM binding z-score was found to be 2.75 in [1]; 3.19 in [2]; 2.22 in experiment [3]; 1.78 in experiment [4]; 4.32 in [5]; 3.59 in experiment [6]. The PBM binding z-score in experiment [7] turned out to be 2.24; in experiment [8], 3.79; in [9] it was 3.42.

Consider CCTGCTAGTTCAATGGTCAGCTAAAGCAGCTCGC, for which the PBM binding z-score in [1] is 1.18; in [2], 0.412; in experiment [3], 0.679; in [4] it was 2.42; in experiment [5], 0.154; in [6] it was 0.222. Moreover, the PBM binding z-score is -0.395 in experiment [7], 0.426 in experiment [8] and 0.706 in experiment [9].

(Values after the supplement of paper PMC6555819.)
